TDP1 block = blocks human tyrosyl-DNA phosphodiesterase 1 | 350,000 tested, 0.28% active | Potency, µM (series often up to 130 µM), for the others: top-dose activity change, negative = inhibition, hits mostly inhibitors | AID 485290 | recombinant TDP1, AlphaScreen DNA substrate cleavage | Q9NUW8; further: potency means the concentration at half of the fitted maximal effect; nearly all actives have a fitted effect of over 40% in size
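E. coli-derived human Tdp1, 1 nM final. Cpd preinc 15 min RT; substrate 15 nM final, 5 min RT; AS bead mix 10 ug/ml final, 10 min RT. Signal loss = tyrosine-FITC cleavage. No-enzyme wells = max signal.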
IL-1B inflam inh = blocks inflammasome-driven IL-1 beta release; THP-1 LPS/ATP IL-1B secretion, AlphaLISA, 16 h; active compounds read low; activity change, % at 57.5 µM; 360,000 tested, 4.7% active; in the data active means activity change below about -50%; inconclusive means mostly about -30% to -49%
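Secreted IL-1B measured by AlphaLISA bead assay after 16 h compound exposure of THP-1 cells; compounds (final up to 57.5 uM) added 1 h before LPS (250 ng/mL) and ATP (1.25 mM) stimulation; lower signal means less secretion.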
Six1-Eya2 blk = Six1/Eya2 interaction inhibition; 360,000 tested, 0.56% active; activity change, % (test concentration not listed); AlphaScreen GST-Six1/His-Eya2 binding, biochemical; active compounds read low; in the data active means activity change below about -65%; inconclusive means mostly about -30% to -63%
Target sequence (O00167 whole entry, looked up): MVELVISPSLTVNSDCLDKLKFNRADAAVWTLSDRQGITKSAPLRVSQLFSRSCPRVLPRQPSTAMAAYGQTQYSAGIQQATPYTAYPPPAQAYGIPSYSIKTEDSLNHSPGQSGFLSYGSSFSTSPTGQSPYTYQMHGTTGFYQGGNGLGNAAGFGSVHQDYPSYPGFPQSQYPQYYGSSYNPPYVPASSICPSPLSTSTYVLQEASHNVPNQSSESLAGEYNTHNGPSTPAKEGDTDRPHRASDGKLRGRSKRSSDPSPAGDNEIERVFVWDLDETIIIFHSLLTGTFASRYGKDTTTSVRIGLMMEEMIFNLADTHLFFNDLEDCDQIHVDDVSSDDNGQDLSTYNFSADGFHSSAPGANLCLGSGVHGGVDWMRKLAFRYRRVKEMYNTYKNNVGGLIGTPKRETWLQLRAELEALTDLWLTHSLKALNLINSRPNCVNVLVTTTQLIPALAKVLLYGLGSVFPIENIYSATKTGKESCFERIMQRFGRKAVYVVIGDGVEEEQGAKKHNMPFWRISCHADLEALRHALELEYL
Target sequence (Q15475 whole entry, looked up): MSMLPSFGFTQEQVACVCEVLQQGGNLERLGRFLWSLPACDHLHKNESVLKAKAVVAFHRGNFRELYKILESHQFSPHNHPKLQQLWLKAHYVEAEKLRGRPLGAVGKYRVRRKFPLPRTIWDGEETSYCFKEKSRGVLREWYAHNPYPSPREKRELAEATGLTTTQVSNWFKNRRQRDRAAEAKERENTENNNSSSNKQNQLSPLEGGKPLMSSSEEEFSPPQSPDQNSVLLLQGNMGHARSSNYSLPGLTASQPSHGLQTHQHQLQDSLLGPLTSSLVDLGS
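AlphaScreen with GST-Six1 and His-Eya2 (5X mix: 250 nM and 500 nM), glutathione donor and nickel acceptor beads; buffer 50 mM Tris pH 8.0, 300 mM NaCl, 1 mM TCEP; 1 h at 37 C in the dark.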
CtBP-E1A inh = blocks the CtBP interaction with E1A. AID 651724. activity change, % (no concentration beside the values). AlphaScreen GST-E1A/His-CtBP binding, 1536-well; active compounds read low. 340,000 tested, 0.49% active; in the data active means activity change below about -65%; inconclusive means mostly about -30% to -63%
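GST-E1A and His-tagged CtBP (125 nM each as 5X stock) were preincubated with pin-transferred compound for 2 h at 37 °C in the dark, then glutathione donor and nickel acceptor beads were added for 1 h before AlphaScreen reading.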
DT40 TDP1 CPT = DT40-hTDP1 cell growth loss with CPT; chicken DT40 Tdp1-/-;hTDP1 cells + 20 nM CPT, ATP luminescence, 48 h; Potency, µM (highest dose often 46.2 µM), for the others: at the top dose activity change, negative = growth inhibition, hits mostly inhibitors; 420,000 tested, 12% active; further: potency means the concentration at half of the fitted maximal effect; nearly all actives have a fitted effect of over 55% in size
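Chicken DT40 Tdp1-/- cells complemented with human TDP1, 400 cells/well, exposed to compounds plus 20 nM camptothecin for at least 48 h at 37 C; viability read as ATP content by CellTiter-Glo luminescence.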
TDP1 cell noCPT = qHTS for Inhibitors of human tyrosyl-DNA phosphodiesterase 1 (TDP1): qHTS in cells in absence of CPT; AID 686978, 2013; 420,000 tested, 15% active; Potency, µM (titrated, usually from 46.2 µM), without a hit: at the highest dose activity change, negative = growth inhibition, most hits filed as inhibitors; DT40 Tdp1-/- hTDP1 cells, no CPT, ATP luminescence, 48 h; further: potency means the concentration at half of the fitted maximal effect; nearly all actives have a fitted effect of over 55% in size
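No-CPT arm: Tdp1-/-;hTDP1 DT40 cells (400/well) plus compounds, incubated ≥48 hr at 37 °C. Readout CellTiter-Glo luminescence.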
The depositor's hits bear a star; i = inactive; ? = inconclusive; nt = no result given; [ ] = remark or other dose. Sampled rows, rich in hits. Any-hit rate of the full collection: about 18%. Unless noted, the call rests on the fitted dose curve; in most records, active means well fitted curve in the direction sought with a large enough effect; inconclusive means small, poorly fitted or top-dose-only effect, or another doubt; inactive means no such curve, though single readings can be large; an effect the other way counts as inactive or inconclusive. On the % scale 0 is the no-effect control and ±100 the full control effect.

SMILES	TDP1 block	IL-1B inflam inh	Six1-Eya2 blk	CtBP-E1A inh	DT40 TDP1 CPT	TDP1 cell noCPT
COc1cccc(C(=O)OCCCOC(=O)c2cccc(OC)c2OC)c1OC	nt	3.1	-3.6	2.4	-22.2%	-24.4%
CN1CCN(/N=C/c2ccc(-c3ccccc3)cc2)CC1	10.3%	-55.4*	?	?	?	?
C[C@@H]1CCCCO[C@H](CN(C)C(=O)c2ccccc2)[C@@H](C)CN([C@H](C)CO)C(=O)c2cc(NC(=O)NC3CCCCC3)ccc2O1	nt	21.5	-0.8	6.9	?	?
COc1ccc(NC(=O)CCn2c(=O)c3cccn3c3ccccc32)cc1	0.6%	56.9	-14.2	?	?	?
CC(C)c1ccc(OCc2nc(-c3ccccn3)no2)c(Br)c1	4.9%	-53.9*	10.5	9.7	-15.0%	-27.2%
COc1ccc(C2=NC(c3ccccc3)=Nc3ccc(C)cc3N2)cc1	9.3%	nt	nt	nt	25.9µM*	20.6µM*
Cc1ccc(NC(=S)Nc2cccc3ccccc23)cc1	5.3%	29.7	-10.1	-11.7	-27.7%	-11.6%
COc1ccc(CC(=O)n2[nH]c(=O)cc(C)c2=O)cc1OC	-2.5%	nt	-5.5	-0.2	?	18.4µM*
COc1cccc(CN(C)C(=O)[C@@H](NC(=O)c2ccc(C)cc2)C(C)C)c1	nt	-20.2	1.7	-14.1	20.6µM*	20.6µM*
CN1CCN(C(=O)CN(C)S(=O)(=O)c2ccc(F)cc2)CC1	nt	8.5	-1.9	4.5	24.1%	25.1%
CCCC(=O)C1=C(c2ccc(C)c(C)c2)N(C(=O)CCC)n2c(CC)nnc2S1	-10.4%	nt	nt	nt	?	23.1µM*
Cc1ccsc1CN(C)CC(=O)Nc1ccc([N+](=O)[O-])cc1Cl	6.6%	-78.9*	?	?	-3.6%	?
CN1c2ccsc2C(O)=C(C(=O)Nc2ccccc2)S1(=O)=O	0.0%	12.9	-2.4	5.8	?	?
Cc1nc2ccc(NC(=O)Cc3ccsc3)cc2s1	1.4%	9.7	3.5	-4.7	16.4µM*	13µM*
Cc1occc1C(=O)Nc1nnc(C(F)(F)F)s1	-6.6%	14.8	-2.8	0.0	-18.2%	-23.2%
CCOC(=O)C1C(c2cc(OC)c(O)c(OC)c2)NC(=S)NC1(O)C(F)(F)F (stereo not drawn)	2.3%	8.7	-0.3	0.2	-11.9%	-10.0%
COc1ccc(-n2nc(C(=O)NCCc3ccc(Cl)cc3)c3c4ccccc4n(C)c3c2=O)cc1	-7.0%	nt	nt	nt	8.2µM*	10.3µM*
OC(CNCc1ccc(Cl)cc1)(c1ccccc1)c1ccc(F)cc1 (stereo not drawn)	-7.7%	-67.4*	-0.5	21.1	?	23.1µM*
COc1ccc(C(=O)Nc2ccc(N3CCN(C(=O)C(C)C)CC3)cc2)cc1[N+](=O)[O-]	-4.7%	-7.4	3.0	-10.9	?	11.6µM*
COc1ccccc1[C@@H]1C(c2ccc(F)cc2)=NN(c2ccc(Br)cc2)[C@H]1C(=O)N1CCOC1=O	-6.1%[96 µM]	nt	nt	nt	nt	nt
COc1cccc(N=Nc2ccc3cccnc3c2O)c1	nt	26.5	-91.1*	nt	0.581µM*	1.16µM*
COc1cccc(C(=O)N(Cc2cccs2)C2CCS(=O)(=O)C2)c1 (stereo not drawn)	1.4%	nt	6.2	1.4	-13.4%	-24.1%
O=C1COCCOCCOCCOCC(=O)NCCN1	3.6%	6.6	-1.3	5.6	-0.5%	0.9%
CCC(=O)Nc1ccc(C2C(=O)c3ccccc3C2=O)cc1	nt	-3.0	-1.8	-15.0	16.4µM*	20.6µM*
O=C(CSc1nccn1Cc1ccco1)Nc1ccc(OC(F)(F)F)cc1	6.6%	nt	nt	nt	?	-29.7%
SMILES	TDP1 block	IL-1B inflam inh	Six1-Eya2 blk	CtBP-E1A inh	DT40 TDP1 CPT	TDP1 cell noCPT
COc1cccc(Nc2nc3ccccc3nc2NS(=O)(=O)c2cccs2)c1	4.1%	?	8.5	-7.1	9.2µM*	10.3µM*
O=C(Nc1nnc(S(=O)(=O)N2CCc3ccccc32)s1)c1ccccc1	3.9%	nt	nt	nt	?	?
COc1ccc(N=Nc2ccc(O)c3ncccc23)cc1	-1.2%	93.1	-86.1*	nt	2.06µM*	1.46µM*
COc1ccc(NC(=O)CCN2CCN(Cc3ccccc3)CC2)c(OC)c1	nt	13.8	-2.3	nt	-2.3%	?
Cc1cnc(NC(=O)CC(C)c2ccccc2)s1 (stereo not drawn)	nt	35.8	1.9	0.0	6.51µM*	5.17µM*
CCN(Cc1ccccc1)S(=O)(=O)c1ccc(C(=O)Nc2nnc(C3CC3)o2)cc1	9.8%	36.2	-1.2	-20.5	?	16.4µM*
CCC1(c2ccccc2)NC(=O)N(CC(=O)Nc2cc(S(=O)(=O)N3CCCCC3)ccc2OC(C)C)C1=O (stereo not drawn)	nt	?	9.9	13.7	23.1µM*	?
CC1CC(C)CN(S(=O)(=O)c2cccc3cccnc23)C1 (stereo not drawn)	-1.2%	4.2	-4.2	1.1	?	?
CCOC(=O)N1CCN(Cc2nc3cc([N+](=O)[O-])ccc3n2C)CC1	nt	36.7	-3.0	5.4	-1.3%	-17.8%
CCN(CCCNC(=O)CC(C(=O)N1CCc2ccccc21)n1ccnc1)c1cccc(C)c1 (stereo not drawn)	12.0%	-10.4	-26.1	-26.6	-24.2%	-13.7%
Cc1ccccc1C(=O)N1CCN(CCNC(=O)C(=O)Nc2ccc(Br)cc2)CC1	4.2%[56.1 µM]	0.0	10.0	-0.7	14.6µM*	?
FC(F)(F)c1cccc(NC(=S)NC2CCCC2)c1	2.2%	34.2	-1.9	1.1	?	?
COc1ccccc1-c1cc(C(F)(F)F)n2ncc(C(=O)N3CCc4ccccc4C3)c2n1	1.8%	i	3.9	7.3	?	23.1µM*
CNc1sc(C(=O)c2ccc(F)cc2)c(N)c1-c1nc2ccccc2s1	11.6%	9.5	-29.3	?	5.17µM*	7.31µM*
Cc1cc(C(F)(F)F)n2nc(-c3cccs3)cc2n1	0.0%	27.6	11.1	1.3	4.6%	11.5%
O=C(Nc1cc(S(=O)(=O)Nc2ccc(Cl)cc2)ccc1N1CCCCC1)c1ccc(F)cc1	0.6%	-66.2*	-19.5	-13.9	20.6µM*	18.4µM*
CC(=O)OCC(=O)Nc1ccc([N+](=O)[O-])cc1Cl	1.3%	-5.3	9.1	7.7	21.9%	9.6%

Screening data (PubChem BioAssay)
